Assay results reported in PubChem BioAssay AID504339 (National Center for Advancing Translational Sciences (NCATS), 2011).
The campaign covered roughly 390,000 compounds. About 17,000 (4.4%) were called active. Entries that show only a call come without a potency. Not shown: some 8% with an inconclusive outcome. The sample holds actives, similar compounds and a random draw of the others, so the mix is not that of the screen. A number with no mark means an inactive call. The call rests on the fitted dose curve; in most records, active means well fitted inhibition curve with a large enough effect; inconclusive means small, poorly fitted or top-dose-only effect; inactive means no such curve, though single readings can be large or run the other way.

target: Lysine-specific demethylase 4A (Homo sapiens) (UniProt O75164); assay: qHTS Assay for Inhibitors of JMJD2A-Tudor Domain; conditions: AlphaScreen JMJD2A-Tudor / H3K4me3 peptide binding; series mostly up to 114 µM; further: nearly all actives have a fitted effect of over 50% in size
Sequence (O75164 whole entry, looked up, the tested form may be a part): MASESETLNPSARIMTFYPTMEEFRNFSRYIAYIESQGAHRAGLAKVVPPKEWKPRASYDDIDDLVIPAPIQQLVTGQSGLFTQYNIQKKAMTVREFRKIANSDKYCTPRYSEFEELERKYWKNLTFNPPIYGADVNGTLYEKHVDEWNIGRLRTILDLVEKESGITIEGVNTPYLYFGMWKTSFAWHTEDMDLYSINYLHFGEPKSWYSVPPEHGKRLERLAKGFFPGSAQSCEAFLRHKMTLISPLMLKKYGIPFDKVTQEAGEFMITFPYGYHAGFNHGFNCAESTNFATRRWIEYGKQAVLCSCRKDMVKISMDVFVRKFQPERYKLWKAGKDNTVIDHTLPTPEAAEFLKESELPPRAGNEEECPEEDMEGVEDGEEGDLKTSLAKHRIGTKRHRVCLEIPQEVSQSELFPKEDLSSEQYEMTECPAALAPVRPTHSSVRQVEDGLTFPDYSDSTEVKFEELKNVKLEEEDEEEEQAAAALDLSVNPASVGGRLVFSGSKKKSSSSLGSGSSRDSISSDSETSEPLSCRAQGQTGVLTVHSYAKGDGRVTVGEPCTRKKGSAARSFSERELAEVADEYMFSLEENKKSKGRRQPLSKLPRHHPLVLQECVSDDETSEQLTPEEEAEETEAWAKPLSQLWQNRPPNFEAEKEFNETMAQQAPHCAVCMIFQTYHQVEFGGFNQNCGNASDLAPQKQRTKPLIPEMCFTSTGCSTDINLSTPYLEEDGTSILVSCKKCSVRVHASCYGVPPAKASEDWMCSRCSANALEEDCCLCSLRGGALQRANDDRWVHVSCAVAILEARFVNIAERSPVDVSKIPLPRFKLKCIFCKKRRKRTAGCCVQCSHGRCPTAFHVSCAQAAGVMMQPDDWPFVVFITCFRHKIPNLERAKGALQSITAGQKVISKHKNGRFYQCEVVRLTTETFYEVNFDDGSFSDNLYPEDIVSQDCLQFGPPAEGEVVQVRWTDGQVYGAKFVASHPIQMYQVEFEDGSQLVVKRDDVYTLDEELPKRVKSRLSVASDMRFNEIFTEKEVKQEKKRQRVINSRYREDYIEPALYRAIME
From the text: JMJD2A is a jumonji-domain-containing lysine demethylase that uses Fe(II) together with 2-OG to effect oxidative demethylation of histones. Methylation is one of many […] modification that affect epigenetic transcription. […] It is proposed that the functions of JmjD2A binding to the histones, is to maintain marks after they are installed and to spread the modifications by […], establishing a self-propagating cycle for rapid methylation over a large area of chromatin. […] Thus, small molecule targeting of the JMJD2A-tudor domain interaction with its target methylhistone mark is expected to enable sophisticated experiments probing the fine regulatory pathways leading to selective demethylation of a given methyllysine locus based on the methylation state of adjacent histone marks. A quantitative high throughput AlphaScreen has been developed to identify small molecule inhibitors based on a protocol published by NCGC and SGC [4].
Although AlphaScreen has significant advantages with its utility in a variety of epigenetic target assays, the primary screening data provided in this deposition should be used with caution due to the prevalence of screening artifacts. The top compound concentration tested was high (>100uM) in this assay, which increases number of actives and potential artifacts. An AlphaScreen counterscreen is highly recommended to be run against any putative actives to eliminate non-specific artifacts. Alternatively, one can use other AlphaScreen assays in PubChem to filter out promiscuous hits.
[1] Lee, J. et al. Distinct binding modes specify the recognition of methylated histone H3K4 and H4K20 by JMJD2A-tudor. Nat Struct Mol Biol. 15(1); 109-11. 2008. PMID: 18084306
[2] Yasgar, et al. Compound Management for Quantitative High-Throughput Screening. JALA. 2008 Apr;13(2):79-89. PMID: 18496600
[3] Inglese, et al. Quantitative high-throughput screening: a titration-based approach that efficiently identifies biological activities in large chemical libraries. Proc Natl Acad Sci. 1;103(31):11473-8. 2006. PMID: 16864780
[4] Quinn et al. A homogeneous method for investigation of methyl-dependent protein-protein interactions in epigenetics. Nucleic Acids Res., 38(2):e11. 2010. PMID: […]
[5] Baell,Holloway. New substructure filters for removal of pan assay interference compounds (PAINS) from screening libraries and for their exclusion in bioassays. J Med Chem. 53(7):2719-40. 2010. PMID: 20131845
NIH Molecular Libraries Probe Production Network [MLPCN]
NIH Chemical Genomics Center [NCGC]
Structural Genomics Consortium (SGC)
To each well of a 1,536w plate, 2ul of JMJD2A-Tudor (final 100nM) and 1ul biotinylated histone peptide methylated at Lys4 [b-H3(1-18)K4me3] (final 50nM) were added in 1x PBS buffer, pH 7.4, containing 0.01% Tween-20, using a nanoliter dispenser. Formation of a protein-peptide complex proceeded at room temperature for 30 min. A Kalypsys pin-tool transferred 23nl of library compound solution in DMSO to each well. Following a 30 min incubation of the protein-peptide complex with compounds at room temperature, a mixture of 40 µg/mL each streptavidin-coated donor and nickel chelate acceptor AlphaScreen beads (final 10 µg/mL) was added in a 1ul dispense for a final volume of 4ul, followed by a brief centrifugation (1000 rpm, 1 min). Plates were incubated protected from the light for 20 min at room temperature. Microplates were then read on an EnVision multilabel plate reader using the 1,536 plate HTS AlphaScreen aperture (excitation time 80 ms, measurement time 240 ms).
Potency means the concentration at half of the fitted maximal effect.

SMILES | Potency | activity change, negative = inhibition
CCOC(=O)C1(Cc2ccc(Cl)cc2)CCN(C(C)CCn2cccn2)CC1 (stereo not drawn) | inactive | –
CCOc1cc(N2CCOCC2)c(OCC)cc1NC(=O)C1=NN(c2cccc(C)c2)C(=O)CC1 | 50.1 µM (active) | –
COc1ccc(CNCCc2c[nH]c3ccccc23)cc1OC | 79.4 µM (active) | –
CSc1ccc(C(=O)C2CCCN(Cc3ccn[nH]3)C2)cc1 (stereo not drawn) | inactive | –
O=C1NC(=O)N(Cc2ccco2)C(=O)/C1=C\c1cccn1CCOc1ccccc1 | inactive | –
CCCCCCCCCCCCn1ccc(=N)cc1 | inactive | –
COC(=O)[C@@H]1C(OC(=O)c2ccccc2)CC2CCC1N2C (stereo partly drawn) | inactive | –
O=C(O)COc1ccccc1/C=C1\C(=O)NC(=O)N(CCC2=CCCCC2)C1=O | inactive | –
CCOCCc1c(O)[nH]c(=S)[nH]c1=O | 79.4 µM (active) | –
COc1ccc(-n2c(O)c(C(C)=Nc3ccc4c(c3)CCC4)c(=O)[nH]c2=O)cc1 | inactive | –
CCOc1ccc(-c2cc(C)[n+](CCN(CC)CC)c(-c3ccc(OCC)cc3)c2)cc1 | inactive | –
Nc1ccc(C(=O)N/N=C2/CN3CCC2CC3)cc1 | 89.1 µM (active) | –
Fc1ccc(N2CCN(Cc3ccc4c(c3)OCO4)CC2)cc1 | 3.55 µM (active) | –
Cc1ccccc1NC(=O)COC(=O)c1cc(C)n(C2CC2)c1C | inactive | –
CCC(=O)CC(c1ccc([N+](=O)[O-])cc1)c1c(O)c2ccccc2oc1=O (stereo not drawn) | inactive | –
CC(C)N(CC#CCC1(O)c2ccccc2-c2ccccc21)C(C)C | inactive | –
COP(=O)(OC)C(NC(=O)c1ccc(C)cc1)C(Cl)(Cl)Cl (stereo not drawn) | inactive | –
CC(=O)C1(O)CCC2C3CCC4=C(Cl)C(=O)CCC4(C)C3CCC21C (stereo not drawn) | inactive | –
COc1ccccc1-n1c(O)c(C=NC2CC2)c(=O)[nH]c1=O | inactive | –
COc1cc([C@@H]2c3cc4c(cc3[C@H](OC(C)=O)[C@H]3COC(=O)[C@H]23)OCO4)cc(OC)c1OC | inactive | –
Cc1cc(=O)oc2c(C)c(OCC(=O)N3CCN(Cc4ccc5c(c4)OCO5)CC3)ccc12 | inactive | –
COC(=O)C1=C(c2ccc(Cl)c(C(F)(F)F)c2)C[C@@H]2CC[C@H]1N2C(=O)NC(C)C | inactive | –
CCc1nnc(NS(=O)(=O)c2ccc(N=Cc3c(O)n(-c4ccccc4)c(=O)[nH]c3=O)cc2)s1 | inactive | –
O=C(Nc1ccc(Cl)cc1C(=O)c1ccccc1)c1cc(Cl)cc(Cl)c1 | inactive | –
O=C1NC(=O)N(c2ccc(F)cc2)C(=O)/C1=C/c1ccc2c(c1)CCCN2Cc1ccccc1 | inactive | –
COCc1cc(OC(=O)N(C)C)nc(-c2ccc(C)c(Cl)c2)n1 | inactive | –
Cc1nnc(NC(=O)c2cccn(Cc3cccc(F)c3)c2=O)s1 | inactive | –

SMILES | Potency | activity change, negative = inhibition
C[C@]12CCCCC1=CC(=O)C1C2CC[C@@]2(C)C1C[C@@H](F)[C@@H]2O (stereo partly drawn) | inactive | –
Clc1cccc(Cl)c1Cl | inactive | –
CC(=O)OC1C2(CC3N4C(=O)C5(CO)SSC4(CC31O)C(=O)N5C)OC(C)C(C)(C)C2=O (stereo not drawn) | inactive | –
O=C(Cc1ccccc1[N+](=O)[O-])N1CCN(Cc2ccc3c(c2)OCO3)CC1 | inactive | –
CN(C)CC1Oc2ccccc2OC1(O)c1ccccc1 (stereo not drawn) | inactive | –
O=C1NC(=O)C(CCOc2ccccc2)(CCc2ccccc2)C(=O)N1 | inactive | –
Cc1cc(-c2n[nH]c(=S)n2-c2ccc(C)c(C)c2)no1 | 3.16 µM (active) | –
COc1cccc(N2C(=O)NC(=O)/C(=C\c3cn(C)c4ccccc34)C2=O)c1 | inactive | –
CN(C)c1ccc(/C=C2\CC3C4CC=C5CC(O)CCC5(C)C4CCC3(C)C2=O)cc1 (stereo not drawn) | inactive | –
Cc1nc2ccccn2c1P(=S)(N1CCCCC1)N1CCCCC1 | inactive | –
Cc1ccccc1N1C(=O)NC(=O)/C(=C\c2cc(C)n(C)c2C)C1=O | inactive | –
C[C@]12CC[C@H](O)CC1=C([N+](=O)[O-])CC1C2CC[C@@]2(C)C1CC[C@@H]2O (stereo partly drawn) | inactive | –
O=c1[nH]c(=O)n(Cc2ccccc2)c(O)c1/C=N/Nc1c(F)c(F)c(F)c(F)c1F | inactive | –
CC1CCCCN1Cc1cccnc1 (stereo not drawn) | 8.91 µM (active) | –
CN(C)C(=O)Oc1cc(OC(=O)N(C)C)cc(C(O)CNC(C)(C)C)c1 (stereo not drawn) | inactive | –
Cc1ccc(Oc2cnn(-c3ccccc3)c(=O)c2Br)cc1 | inactive | –
COC(=O)C1=C(c2ccc(F)cc2F)C[C@@H]2CC[C@H]1N2C(=O)NC1CC1 | inactive | –
COC(=O)C1=C(c2cc3ccccc3s2)C[C@@H]2CC[C@H]1N2C(=O)NCc1cccc2ccccc12 | inactive | –
CC=C(C)C(=O)OC1CCN2CC=C(COC(=O)C(O)(C(C)OC)C(C)(C)O)C12 (stereo not drawn) | inactive | –
CN(C)P(=S)(Nc1ccccc1)C(Cl)(Cl)Cl (stereo not drawn) | – | 2.26% [at 57.1 µM]
COc1ccc(Br)cc1CNCCc1cccc(Cl)c1 | 22.4 µM (active) | –
C=CC12CN(C)[C@@H]3C4CO[C@H](C[C@H]41)[C@]1(C(=O)Nc4ccccc41)[C@@H]32 (stereo partly drawn) | inactive | –
CNC(=O)O/N=C(\N)Cc1csc2ccc(Cl)cc12 | inactive | –
CCOC(=O)C1(c2ccccc2)CCN(CC(O)c2ccc(NC(C)=O)cc2)CC1 (stereo not drawn) | inactive | –
CCOP(=S)(OCC)SCOC(=O)NCC(=O)OC | inactive | –
Cc1cccc(Cn2cccc(C(=O)Nc3ccc4c(c3)OCCO4)c2=O)c1 | inactive | –
